DAX1 inh-1: blocks DAX1 repression of SF-1 activated StAR promoter; HEK293T StAR-luciferase reporter, SF-1/DAX-1 repression relief; inhibition, % at 6.8 µM; 370,000 tested, 1.1% active;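 active = inhibition above the mean over all tested compounds plus 3 SD, cut at about 3.6% in these data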;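 also: 0% = DAX-1 cells with DMSO and 100% = cells lacking DAX-1 with DMSO; higher inhibition means more luminescence from relief of DAX-1 repression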
hgDAF-12 ag: agonists of H. glycines DAF-12 nuclear receptor | HEK293 GAL4-hgDAF12 UAS-luciferase reporter, agonist luminescence; normalized to butyrate control | activation, % at 6.8 µM | 370,000 tested, 1.8% active | AID 687014;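 active = activation above a cutoff set at the mean of all screened compounds plus 3 SD, cut at about 10% in these data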;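 also: 0% = DMSO wells and 100% = sodium butyrate wells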
ssDAF-12 act: activates DAF-12 receptor from parasite S. stercoralis; HEK293 ssDAF-12/GRIP1 lit1-tk-luc reporter, luminescence; % of 3 µM dafachronic acid response; activation, % at 6.8 µM; 370,000 tested, 1% active; AID 652126;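 active = activation above the mean over all tested compounds plus 3 SD, cut at about 0.9% in these data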;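 also: 0% = DMSO-only wells and 100% = 3 µM delta7-dafachronic acid wells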
DAX1 inh-2: inhibitors of human orphan nuclear receptor DAX1 (NR0B1); inhibition, % at 6.75 µM; 340,000 tested, 0.99% active; HEK293 Gal4-DAX1 luciferase reporter, luminescence; AID 504766;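 active = inhibition above the mean over all tested compounds plus 3 SD, cut at about 4.2% in these data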;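 also: 0% = DAX1-transfected cells with DMSO and 100% = empty-vector control cells with DMSO; inhibition shows as a rise in luminescence from relieved DAX1 repression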
hcDAF12 agonist: activators of H. contortus DAF-12 nuclear receptor; HEK293 hcDAF-12 lit1-tk-luc reporter, luminescence; 0% DMSO, 100% Δ7-dafachronic acid; activation, % at 6.8 µM; 370,000 tested, 1.4% active;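 active = activation above the mean of all tested compounds plus 3 SD, cut at about 5.5% in these data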;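 also: 100% = response to 3 µM Δ7-dafachronic acid high control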
LXR ag: counter-screen for hcDAF-12 agonists: agonists of human LXR-beta. shares compounds with hcDAF12 agonist. HEK293 Gal4-LXR tk-luc reporter, luminescence, 24 h; normalized: DMSO 0%, positive control 100%. activation, % at 6.8 µM. 3,400 tested, under 10 active. AID 743027;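 active = mean percent activation of the reporter above a cutoff set as the average over tested compounds plus their standard deviation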
Target sequence (P55055 whole entry, looked up, the tested form may be a part): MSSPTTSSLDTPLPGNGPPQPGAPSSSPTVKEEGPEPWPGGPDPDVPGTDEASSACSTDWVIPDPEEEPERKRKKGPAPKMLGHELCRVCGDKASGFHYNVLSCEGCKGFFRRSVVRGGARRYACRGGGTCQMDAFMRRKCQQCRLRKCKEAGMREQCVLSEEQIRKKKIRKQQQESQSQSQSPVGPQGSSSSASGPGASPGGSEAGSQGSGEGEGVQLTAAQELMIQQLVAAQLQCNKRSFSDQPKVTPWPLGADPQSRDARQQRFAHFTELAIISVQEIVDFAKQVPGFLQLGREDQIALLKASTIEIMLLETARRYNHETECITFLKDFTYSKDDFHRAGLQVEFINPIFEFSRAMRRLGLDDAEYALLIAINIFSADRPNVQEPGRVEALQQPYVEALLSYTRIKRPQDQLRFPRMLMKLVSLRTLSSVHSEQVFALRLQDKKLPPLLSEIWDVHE
hcDAF12 conf: confirmation of H. contortus DAF-12 agonists; shares compounds with hcDAF12 agonist; HEK293 hcDAF-12 lit1-tk-luc reporter, luminescence; % of Δ7-dafachronic acid response; activation, % at 6.8 µM; 3,400 tested, 61% active; AID 743032;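 active = mean activation across triplicate tests above the threshold derived from the earlier primary screen, cut at about 5.5% in these data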;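 also: 0% = DMSO only wells and 100% = 3 µM Δ7-dafachronic acid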
An asterisk follows results filed as active; x = not tested or not shown. The list is not random: actives were taken first. Their share in the collection is about 4.1%.

SMILES	DAX1 inh-1	hgDAF-12 ag	ssDAF-12 act	DAX1 inh-2	hcDAF12 agonist	LXR ag	hcDAF12 conf
O=C1Nc2ccccc2OC1CC(=O)N1CCN(c2cccc(C(F)(F)F)c2)CC1 (centres undefined)	0	-2	-2	0	0	x	x
Clc1ccc(-c2nc3c4ccccc4ccn3c2CC2CCCCC2)cc1	1	6	1.6*	x	6.7*	0	6.7*
Nc1nc(-c2ccccc2)ns1	2	4	1	1	6.9*	0	6.1*
COC(=O)c1ccc(Cn2ccc3ccc(-c4ccc5ccn(C(=O)c6ccccc6OC)c5c4)cc32)cc1	0	3	-1	x	-1	x	x
C[C@@H]1C=CCCO[C@]12C(=O)Nc1ccccc12	0	1	0	x	1	x	x
COc1ccc(/C=C/c2ccc3ccccc3[n+]2C)cc1OC	x	x	x	3	x	x	x
CCOC(=O)C1=C(C)NC(C)=C(C(=O)OCC)C1c1ccncc1	3	-2	-1	1	-1	x	x
CCOc1ccccc1NC(=O)CN(c1ccc(Cl)cc1)S(C)(=O)=O	0	-5	-2	1	-2	x	x
COc1ccc(-c2nc3c(Cl)cc(C(F)(F)F)cn3c2Cc2ccsc2)cc1OC	0	0	-1	x	-1	x	x
COc1ccc(Cl)cc1C(=O)Nc1ccc2c(c1)OCO2	3	8	1.5*	1	7.3*	1	10*
COc1ccc2c(c1)CCCN2C(=O)C1CCCN(S(=O)(=O)c2ccc(Cl)s2)C1 (centres undefined)	-1	-1	0	x	-1	x	x
O=C(c1ccc(Cl)c(Cl)c1)N1CCC(Oc2cccnc2)CC1	-1	-3	-1	x	-1	x	x
Cc1noc(C)c1NC(=O)Nc1cccc2c1O[C@H](CN(C)S(=O)(=O)c1cccs1)[C@@H](C)CN([C@H](C)CO)C2=O	0	-3	-1	0	0	x	x
O=C(O)c1cccc(N/N=C/c2cccc3ccccc23)c1	1	13*	0	-3	7.5*	2	11*
Cc1cccc(/C(N)=N/OC(=O)CCc2ccccc2)c1	0	2	-1	0	2	x	x
COc1ccc(Cl)cc1C(=O)O/N=C(\N)c1ccncc1	0	0	-1	0	-1	x	x
CC(Oc1ccc(Br)cc1)C(=O)N1CCc2ccccc21 (centres undefined)	-1	1	-1	0	-1	x	x
O=C(CCN1C(=O)S/C(=C\c2ccccc2)C1=O)NC1CCS(=O)(=O)C1 (centres undefined)	0	1	-1	1	-2	x	x
O=C(NCCc1ccccc1)c1nc2ncccn2n1	0	-3	0	0	-2	x	x
O=C(c1cc(-c2ccccc2Cl)on1)N1CCCC1	3	12*	1	0	8.6*	1	12*
Cc1ccc(NC(=O)C2COc3ccccc3O2)cc1 (centres undefined)	2	12*	0	2	6.6*	1	7.7*
COc1cccc(CC(=O)N2CCC(n3nccc3NC(=O)C3CCOC3)CC2)c1 (centres undefined)	1	4	0	0	6.9*	0	5
O=C(c1cc(-c2ccc(Br)cc2)on1)N1CCOCC1	3	13*	0	0	7.2*	1	5
Cc1cc2nnc(SCC(=O)NCC(c3ccccc3)N(C)C)n2c2ccccc12 (centres undefined)	1	1	-1	0	0	x	x
C/C(=N/NC(=O)c1cccs1)c1cccs1	2	13*	0	7.1*	6.9*	1	4
SMILES	DAX1 inh-1	hgDAF-12 ag	ssDAF-12 act	DAX1 inh-2	hcDAF12 agonist	LXR ag	hcDAF12 conf
C/C=C/c1ccc(OCCOc2cccc3cccnc23)c(OC)c1	0	4	0	0	3	x	x
CCc1cccc(NC(=S)Nc2cccc3ccccc23)c1	-1	2	0	1	7.4*	0	5.9*
Cc1nc2ccc(Br)cn2c1C(=O)N/N=C\c1ccc(C(C)C)cc1	0	1	-1	2	-1	x	x
CCCc1cc(C(=O)Nc2cccc(Cl)c2)no1	1	8	-1	1	9.4*	1	3
Cc1nc(NC(=S)Nc2ccccc2)sc1C	1	10	0	2	10*	0	3
COCCn1c(SCC(=O)N2CCCC2)nc2c([nH]c3ccccc32)c1=O	0	0	1	-1	3	x	x
COc1ccc(Cn2c(-c3ccccc3)nc3c(c(=O)c4ccccc4n3C)c2=O)cc1	0	-2	-1	1	3	x	x
CCOc1cc(/C=N\NC(=O)c2c(C)nc3ccccn23)ccc1O	-1	2	-1	0	8.0*	0	2
Cn1c(SCc2nc3ccccc3s2)nnc1-c1cccs1	0	6	1.5*	1	7.1*	0	4
Cc1cnc(NC(=O)CSc2ccc(Cl)cc2)s1	0	1	-1	0	-4	x	x
O=C(c1cc(-c2ccc(F)cc2)nc2ccccc12)N1CCC1	0	1	-1	-1	-1	x	x
O=C(CCC1CCCC1)NCCCN1CCOCC1	0	1	-1	1	0	x	x
Cc1ccc(-c2cc(C(=O)n3cnc4ccccc43)c3ccccc3n2)cc1C	3	7	1.5*	1	8.1*	0	4
COc1ccccc1N(CC(=O)N1CCN(c2ccc(F)cc2)CC1)S(=O)(=O)c1ccc(C)cc1	-1	-2	-1	0	-1	x	x
COc1ccccc1C(=O)O/N=C(\N)c1ccccn1	2	8	2.7*	-2	11*	1	5.9*
CC(C)(C)c1ccc(-c2nnc(SCc3ccccc3)n2Cc2ccco2)cc1	-2	-4	-2	x	-1	x	x
c1cncc(-c2noc(-c3cccc4ccccc34)n2)c1	0	9	1.2*	2	7.0*	1	16*
Cn1c(/C(C#N)=C(\O)c2ccc(Cl)s2)nc2ccccc21	1	3	0	1	8.0*	0	8.3*
CCC(C)NCC(=O)Nc1ccc(S(N)(=O)=O)cc1 (centres undefined)	0	0	-1	x	-1	x	x
N/C(=N\OC(=O)c1ccccc1Cl)c1ccccn1	3	-2	0	-4	7.0*	2	11*
Cc1cc(NC(=O)CSc2c(C)[nH]c3ccccc23)no1	1	4	1.1*	2	6.8*	0	1

High-throughput results from PubChem.
